# Experimental data: PubChem BioAssay (NCATS)
# Several values for one entry are separate records, joined by “and”; a condition that tells them apart may be missing. Identical values can stand only once. Values without a mark were called inactive. Records with an inconclusive call do not appear. A call without a number means that no potency is given here. Activity calls are given as the source filed them. Unless noted, calls come from the whole dose curve; as a rule, active = well fitted curve in the direction sought with a large enough effect; inconclusive = small, poorly fitted or top-dose-only effect, or another doubt; inactive = no such curve, though single readings can be large; an effect the other way counts as inactive or inconclusive.
# Assays:
# [1] = AP1 Signaling Pathway (AID 357; active = well fitted curve in either direction with a large enough effect, not every such curve was filed as active;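 note: ME-180 reporter cells stimulated with EGF at its EC50 level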); conditions: ME-180 AP-1-bla reporter, EGF-induced, beta-lactamase ratio, 5 h; at 7.69 µM (top of the series) unless noted
# Outline: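 Read-out was the 460nm/530nm emission ratio (excitation 405nm) after CCF4 loading for 2.5 hours at room temperature. Cells carried an AP-1-driven beta-lactamase reporter, were stimulated with EC50 EGF plus compound for 5 hours, and AC50 values came from titrations.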
# [2] = biological target: Cytochrome P450 1A2 (Homo sapiens) (UniProt P05177); experiment: p450-cyp1a2 (AID 410; calls by dose curve; note: potency is the fitted concentration of half-maximal effect)
# Sequence of Cytochrome P450 1A2 (Homo sapiens) (P05177 whole entry, looked up): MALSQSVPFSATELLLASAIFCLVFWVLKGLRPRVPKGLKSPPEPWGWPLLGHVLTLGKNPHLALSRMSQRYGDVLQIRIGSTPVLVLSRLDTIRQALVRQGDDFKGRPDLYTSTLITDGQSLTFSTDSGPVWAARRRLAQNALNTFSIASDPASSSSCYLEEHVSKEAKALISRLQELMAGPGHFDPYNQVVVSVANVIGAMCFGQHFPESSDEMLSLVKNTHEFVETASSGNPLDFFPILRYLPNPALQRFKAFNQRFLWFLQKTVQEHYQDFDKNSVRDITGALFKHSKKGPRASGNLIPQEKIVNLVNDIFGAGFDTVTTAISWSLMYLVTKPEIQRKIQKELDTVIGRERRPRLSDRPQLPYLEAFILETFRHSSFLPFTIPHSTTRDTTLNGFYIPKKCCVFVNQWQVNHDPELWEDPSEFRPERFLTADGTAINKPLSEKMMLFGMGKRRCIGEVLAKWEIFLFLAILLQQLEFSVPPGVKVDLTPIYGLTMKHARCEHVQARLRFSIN
# Outline: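 Human CYP1A2 (20nM) demethylated Luciferin-ME at its Km (100uM) in 100mM KPO4. After 10 min compound preincubation, NADPH regeneration ran the reaction 60 min at room temperature. Luciferin was read by luminescence, normalized to 57 uM furafylline.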
# [3] = NFAT Signaling Pathway (AID 444; active = well fitted curve in either direction with a large enough effect, not every such curve was filed as active;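 note: carbachol stimulus at about its EC50 of 1 µM final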); conditions: Jurkat NFAT-bla M1, carbachol, beta-lactamase ratio, 5 h; at 7.69 µM (top of the series) unless noted
# Outline: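 Jurkat cells with NFAT-driven β-lactamase reporter and co-expressed M1 receptor, stimulated with carbachol (final 1 uM, ~EC50), compound titration, 5 h at 37 °C. CCF4 loaded 1 h at RT; 460/530 nm ratio gave %activity and AC50.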
# [4] = Stat Signaling Pathway (AID 446; active = well fitted curve in either direction with a large enough effect, not every such curve was filed as active;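 note: ME-180 cervical cancer cells given 40 pM IL-6 alongside compound; SIE-controlled beta-lactamase reporter measured as 460/530 nm FRET emission ratio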); conditions: ME-180 SIE beta-lactamase reporter, IL-6 stimulated, 5 h; at 7.69 µM (top of the series) unless noted
# Outline: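 Reporter line: ME-180 cervical carcinoma, SIE-beta-lactamase. Treatment: compound with 40 pM IL-6, 5 hrs, 37 C, in low-serum OPTI-MEM with 10 mM HEPES pH 7.3. Detection: 460/530 nm fluorescence.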
# [5] = biological target: Glucocorticoid receptor (Homo sapiens) (UniProt P04150); experiment: GR-GFP Redistribution (AID 450;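 active = compounds whose dose series gives a full or clear partial fitted curve of increased nuclear translocation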; note: potency is the fitted concentration of half-maximal effect); conditions: U2OS GR-GFP nuclear translocation, laser cytometry, 2 h
# Sequence of Glucocorticoid receptor (Homo sapiens) (P04150 whole entry, looked up, the tested form may be a part): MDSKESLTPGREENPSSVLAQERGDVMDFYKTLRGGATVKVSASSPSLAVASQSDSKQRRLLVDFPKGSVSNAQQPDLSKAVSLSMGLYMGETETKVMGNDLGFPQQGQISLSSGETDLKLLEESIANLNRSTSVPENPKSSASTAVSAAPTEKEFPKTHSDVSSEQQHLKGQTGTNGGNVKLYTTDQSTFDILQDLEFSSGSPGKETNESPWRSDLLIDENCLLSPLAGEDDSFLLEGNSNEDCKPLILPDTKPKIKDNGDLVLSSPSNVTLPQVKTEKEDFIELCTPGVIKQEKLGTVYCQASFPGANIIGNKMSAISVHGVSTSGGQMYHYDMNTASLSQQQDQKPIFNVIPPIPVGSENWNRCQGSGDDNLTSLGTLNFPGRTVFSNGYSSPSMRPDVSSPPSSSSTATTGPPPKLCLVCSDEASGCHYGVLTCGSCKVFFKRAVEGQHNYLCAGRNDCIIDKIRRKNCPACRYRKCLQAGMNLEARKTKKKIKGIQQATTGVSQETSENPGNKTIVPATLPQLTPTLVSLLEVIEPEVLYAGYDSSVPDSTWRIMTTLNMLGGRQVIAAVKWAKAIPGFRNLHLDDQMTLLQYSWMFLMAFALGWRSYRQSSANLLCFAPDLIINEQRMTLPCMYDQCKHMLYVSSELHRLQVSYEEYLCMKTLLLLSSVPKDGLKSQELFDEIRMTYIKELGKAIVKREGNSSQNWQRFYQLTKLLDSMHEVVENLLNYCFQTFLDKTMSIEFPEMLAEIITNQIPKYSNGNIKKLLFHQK
# [6] = biological target: Glucocorticoid receptor (Homo sapiens) (UniProt P04150); experiment: GR-EFC Redistribution (AID 451; calls by dose curve; note: potency is the fitted concentration of half-maximal effect); conditions: CHO-K1 GR-EFC translocation, beta-gal luminescence, 2 h
# Outline: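 CHO-K1 cells expressing nuclear EA and GR-ED fragments of b-gal; compounds titrated up to 46 uM final, 2 h at 37 C. GR nuclear translocation read as complemented b-gal luminescence after 1 h RT detection.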
# [7] = biological target: Mitogen-activated protein kinase 10 (Mus musculus) (UniProt Q61831); experiment: JNK3 AlphaScreen Assay (AID 530; active = well fitted curve in either direction with a large enough effect, not every such curve was filed as active;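 note: kinase came from lysate of stimulated human HepG2 cells; signal reports phosphorylation of biotinylated GST-cJun 1-79 at Ser73 with 10 µM ATP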)
# Outline: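 qHTS format: compounds tested as titrations against IL-1beta/TNF-alpha-activated HepG2 lysate JNK3 with biotin-GST-cJun substrate and 10 uM ATP at room temperature. Loss of anti-phospho-cJun AlphaScreen signal indicates inhibition.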
# [8] = biological target: 3',5'-cyclic-AMP phosphodiesterase 4B (Homo sapiens) (UniProt Q07343); experiment: qHTS Assay for Inhibitors of PDE-IV (AID 607; active = well fitted activation curve with a large enough effect in the main read-out, with a control signal flat, not every such curve was filed as active)
# Sequence of 3',5'-cyclic-AMP phosphodiesterase 4B (Homo sapiens) (Q07343 whole entry, looked up): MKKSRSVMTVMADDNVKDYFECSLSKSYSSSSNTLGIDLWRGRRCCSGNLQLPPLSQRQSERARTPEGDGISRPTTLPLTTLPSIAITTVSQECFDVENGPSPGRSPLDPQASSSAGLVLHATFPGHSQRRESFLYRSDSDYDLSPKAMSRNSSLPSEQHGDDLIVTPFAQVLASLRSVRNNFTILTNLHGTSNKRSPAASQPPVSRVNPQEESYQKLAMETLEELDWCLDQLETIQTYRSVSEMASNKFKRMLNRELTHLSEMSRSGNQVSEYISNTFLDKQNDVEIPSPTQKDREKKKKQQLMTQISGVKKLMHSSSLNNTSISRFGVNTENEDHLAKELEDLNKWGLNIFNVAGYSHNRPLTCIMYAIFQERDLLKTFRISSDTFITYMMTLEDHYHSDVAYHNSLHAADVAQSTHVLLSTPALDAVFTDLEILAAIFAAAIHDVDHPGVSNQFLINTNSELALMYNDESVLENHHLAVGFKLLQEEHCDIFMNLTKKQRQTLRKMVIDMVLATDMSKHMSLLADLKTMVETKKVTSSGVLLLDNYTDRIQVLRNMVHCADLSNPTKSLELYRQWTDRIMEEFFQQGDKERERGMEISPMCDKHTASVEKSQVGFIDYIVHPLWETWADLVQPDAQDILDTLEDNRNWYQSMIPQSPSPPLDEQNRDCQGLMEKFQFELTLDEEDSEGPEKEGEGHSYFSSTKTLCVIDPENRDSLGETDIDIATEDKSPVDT
# Outline: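 Cell-based read-out of cAMP via a modified cyclic nucleotide-gated channel and membrane potential dye (535/590 nm) in HEK293 cells expressing PDE4 endogenously. Compounds tested up to 22.9 uM final; 100 uM RO 20-1724 reference.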
# [9] = biological target: Guanine nucleotide-binding protein G(i) subunit alpha-1 (Homo sapiens) (UniProt P63096); experiment: qHTS Assay for Inhibitors of RGS12 GoLoco Motif Activity (Green Fluorophore) (AID 879);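 note: negative values mean loss of peptide binding seen as reduced polarization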
# Sequence of Guanine nucleotide-binding protein G(i) subunit alpha-1 (Homo sapiens) (P63096 whole entry, looked up): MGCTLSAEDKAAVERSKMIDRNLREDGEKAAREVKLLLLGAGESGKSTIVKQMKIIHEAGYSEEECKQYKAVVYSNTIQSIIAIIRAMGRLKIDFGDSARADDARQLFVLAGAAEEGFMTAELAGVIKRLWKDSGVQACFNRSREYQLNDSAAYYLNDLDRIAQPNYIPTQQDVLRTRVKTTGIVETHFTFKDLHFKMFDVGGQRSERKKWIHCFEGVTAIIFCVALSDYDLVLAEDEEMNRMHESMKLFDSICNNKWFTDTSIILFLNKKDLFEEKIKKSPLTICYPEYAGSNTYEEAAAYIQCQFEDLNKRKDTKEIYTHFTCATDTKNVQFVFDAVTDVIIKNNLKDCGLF
# Outline: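 Fluorescence polarization assay: 50 nM Gαi1 with 10 nM FITC-labeled RGS12 GoLoco peptide in 10 mM Tris pH 7.5, 150 mM NaCl, 0.1 mM GDP, 0.05% NP40, 10 min at room temperature with compound.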
# [10] = qHTS Assay for Identification of Small Molecule Antagonists for NFkB Signaling Pathway (AID 895; active = well fitted inhibition curve with a large enough effect in the signal ratio, with a control signal flat, not every such curve was filed as active; the % refers to the signal ratio; note: potency is the fitted concentration of half-maximal effect)
# Outline: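 ME-180 NFkB-bla cells (beta-lactamase under NFkB response element), plated overnight, treated with compound then 10 pM TNF alpha (about EC50) for 5 hrs at 37 C. LiveBLAzer FRET read at 460/530 nm emission, 405 nm excitation.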
# [11] = qHTS Assay for Identification of Small Molecule Agonists for Thrombopoietin (TPO) Signaling Pathway (AID 917)
# Outline: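 IL-3-dependent murine pro-B Ba/F3 cells, stably transfected with human TPO receptor and GpIIb-promoter luciferase, are incubated 24 hrs at 37 C with test compound and 26 pM TPO; luciferase signal is read after 10 min at room temperature.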
# [12] = biological target: Muscarinic acetylcholine receptor M1 (Rattus norvegicus) (UniProt P08482); experiment: qHTS Assay for Antagonists of Acetylcholine Muscarinic M1 Receptor: Measurement of IP-One Response (AID 944); note: nearly all actives have a fitted effect of over 75% in size
# Sequence of Muscarinic acetylcholine receptor M1 (Rattus norvegicus) (P08482 whole entry, looked up): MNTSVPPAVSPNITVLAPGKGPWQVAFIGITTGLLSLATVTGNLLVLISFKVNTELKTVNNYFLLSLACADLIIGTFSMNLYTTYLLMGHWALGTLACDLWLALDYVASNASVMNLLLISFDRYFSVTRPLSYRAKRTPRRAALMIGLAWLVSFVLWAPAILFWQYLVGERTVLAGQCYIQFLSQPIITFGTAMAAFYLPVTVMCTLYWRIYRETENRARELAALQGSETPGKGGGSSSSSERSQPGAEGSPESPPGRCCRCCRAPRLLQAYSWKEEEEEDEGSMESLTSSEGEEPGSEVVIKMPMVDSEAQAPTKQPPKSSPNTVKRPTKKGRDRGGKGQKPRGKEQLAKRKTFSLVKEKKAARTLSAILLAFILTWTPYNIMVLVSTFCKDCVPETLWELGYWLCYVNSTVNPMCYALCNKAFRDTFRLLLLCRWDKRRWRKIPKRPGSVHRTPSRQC
# Outline: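 CHO cells expressing rat M1 receptor, recovered overnight, were pre-incubated 10 min with compound, then stimulated 30 min with carbachol at EC80 (200 nM) in LiCl-containing buffer, pH 7.4. IP1 accumulation was read by HTRF (620/665 nm).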
# [13] = biological target: Pyruvate kinase (Leishmania mexicana) (UniProt Q27686); experiment: qHTS Validation Assay for Inhibitors of Leishmania Mexicana Pyruvate Kinase (AID 945)
# Sequence of Pyruvate kinase (Leishmania mexicana) (Q27686 2-499 E452W): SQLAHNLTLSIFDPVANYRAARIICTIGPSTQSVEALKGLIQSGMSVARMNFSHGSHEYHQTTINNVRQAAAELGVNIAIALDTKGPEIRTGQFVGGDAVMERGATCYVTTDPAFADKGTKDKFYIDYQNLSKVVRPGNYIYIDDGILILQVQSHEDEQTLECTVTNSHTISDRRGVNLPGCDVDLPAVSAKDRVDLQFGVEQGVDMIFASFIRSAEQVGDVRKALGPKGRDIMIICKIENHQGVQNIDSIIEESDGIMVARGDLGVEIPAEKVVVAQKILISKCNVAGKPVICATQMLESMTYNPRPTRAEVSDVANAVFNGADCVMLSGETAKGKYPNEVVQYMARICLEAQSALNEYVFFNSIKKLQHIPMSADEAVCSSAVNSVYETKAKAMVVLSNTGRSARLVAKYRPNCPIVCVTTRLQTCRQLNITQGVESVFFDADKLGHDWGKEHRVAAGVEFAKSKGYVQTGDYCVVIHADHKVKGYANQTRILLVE
# Outline: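 Pyruvate kinase activity of E451W LmPYK (0.2 nM) was followed as ATP output after 1 h at room temperature with 0.5 mM PEP and 0.1 mM ADP, detected by PKLight luminescence.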
# [14] = biological target: Pyruvate kinase PKM (Homo sapiens) (UniProt P14618); experiment: qHTS Assay for Activators of Human Muscle Pyruvate Kinase (AID 954; active = well fitted curve in the direction sought with a large enough effect, not every such curve was filed as active)
# Sequence of Pyruvate kinase PKM (Homo sapiens) (P14618 whole entry, looked up): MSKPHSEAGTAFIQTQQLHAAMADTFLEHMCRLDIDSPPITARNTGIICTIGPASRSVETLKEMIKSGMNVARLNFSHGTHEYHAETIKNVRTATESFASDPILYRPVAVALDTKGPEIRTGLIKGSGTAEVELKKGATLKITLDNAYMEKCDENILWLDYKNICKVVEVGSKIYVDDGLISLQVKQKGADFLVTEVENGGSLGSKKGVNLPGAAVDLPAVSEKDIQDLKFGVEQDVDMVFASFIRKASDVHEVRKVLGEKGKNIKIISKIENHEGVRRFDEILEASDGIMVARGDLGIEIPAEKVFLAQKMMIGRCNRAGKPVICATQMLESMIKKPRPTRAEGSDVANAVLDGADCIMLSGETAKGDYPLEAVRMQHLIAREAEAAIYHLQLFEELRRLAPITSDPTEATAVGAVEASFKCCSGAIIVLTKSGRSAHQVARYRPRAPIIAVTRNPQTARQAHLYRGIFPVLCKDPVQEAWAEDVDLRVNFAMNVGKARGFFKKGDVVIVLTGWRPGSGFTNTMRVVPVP
# Outline: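 Human PKM2 activity is measured as ATP generation, detected by luciferase-coupled luminescence. The enzyme (0.1 nM) acts on 0.5 mM PEP and 0.1 mM ADP for 1 h at ambient temperature; data are normalized to uninhibited and full-inhibition wells.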
# [15] = biological target: Alpha-galactosidase A (Homo sapiens) (UniProt P06280); experiment: Counterscreen for Glucocerebrosidase Inhibitors: qHTS Assay for Human alpha-Galactosidase at pH 4.5 (AID 992)
# Sequence of Alpha-galactosidase A (Homo sapiens) (P06280 whole entry, looked up): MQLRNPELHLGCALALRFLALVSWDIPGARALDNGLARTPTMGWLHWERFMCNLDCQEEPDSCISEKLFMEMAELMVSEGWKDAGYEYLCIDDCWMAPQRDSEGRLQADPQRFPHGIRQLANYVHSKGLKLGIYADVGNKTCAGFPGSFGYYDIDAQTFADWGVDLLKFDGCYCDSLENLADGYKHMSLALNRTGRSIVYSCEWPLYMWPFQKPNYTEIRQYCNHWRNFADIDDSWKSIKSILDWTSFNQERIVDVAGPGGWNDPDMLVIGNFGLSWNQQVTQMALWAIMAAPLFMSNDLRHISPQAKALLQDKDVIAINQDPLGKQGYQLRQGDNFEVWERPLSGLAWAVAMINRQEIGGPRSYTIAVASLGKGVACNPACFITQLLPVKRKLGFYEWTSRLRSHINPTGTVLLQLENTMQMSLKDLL
# Outline: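 Quantitative HTS: compounds tested from 0.7 nM up to 77 uM against 2 nM enzyme with 80 uM 4-MU alpha-D-galactopyranoside. The 20 min room-temperature reaction is stopped with 1M NaOH/1M glycine, pH 10.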
# [16] = biological target: alpha-glucosidase (Oryza sativa, rice) (UniProt Q653V4); experiment: Counterscreen for Glucocerebrosidase Inhibitors: qHTS Assay for Rice alpha-Glucosidase at pH 5.0 (AID 997)
# Outline: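 Rice alpha-glucosidase (4 nM final) with 400 uM 4-methylumbelliferyl-alpha-D-glucopyranoside in citrate buffer pH 5.0, 20 min at room temperature, stopped at pH 10; fluorescence 365/440 nm, compounds 0.7 nM–77 uM, AC50 from Hill fits.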
# [17] = biological target: Cytochrome P450 3A4 (Homo sapiens) (UniProt P08684); experiment: qHTS Assay for Activators of Cytochrome P450 3A4 (AID 885); note: nearly all actives have a fitted effect of over 65% in size
# Sequence of Cytochrome P450 3A4 (Homo sapiens) (P08684 whole entry, looked up): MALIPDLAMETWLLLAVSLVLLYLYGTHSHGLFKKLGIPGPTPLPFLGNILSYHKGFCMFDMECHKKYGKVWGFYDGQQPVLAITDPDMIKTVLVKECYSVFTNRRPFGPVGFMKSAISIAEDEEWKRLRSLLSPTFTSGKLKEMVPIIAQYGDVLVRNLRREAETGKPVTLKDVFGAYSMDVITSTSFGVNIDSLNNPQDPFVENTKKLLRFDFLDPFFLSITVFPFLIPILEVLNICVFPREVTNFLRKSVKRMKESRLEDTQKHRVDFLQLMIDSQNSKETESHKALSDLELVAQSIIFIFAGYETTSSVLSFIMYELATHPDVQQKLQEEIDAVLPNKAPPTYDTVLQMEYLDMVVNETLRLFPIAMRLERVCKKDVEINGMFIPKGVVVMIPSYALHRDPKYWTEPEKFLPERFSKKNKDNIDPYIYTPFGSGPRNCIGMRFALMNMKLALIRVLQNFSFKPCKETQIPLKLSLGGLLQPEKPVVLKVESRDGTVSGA
# Outline: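 Signal was normalized against complete inhibition by 57 uM ketoconazole. The reaction used 20nM CYP3A4 with 25uM Luciferin-PPXE, 10-min compound preincubation and a 60-min NADPH-supported step at RT.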
# [18] = biological target: Muscarinic acetylcholine receptor M1 (Rattus norvegicus) (UniProt P08482); experiment: qHTS Assay for Antagonists of Acetylcholine Muscarinic M1 Receptor: Kinetic Measurement of Intracellular Calcium Response (AID 943);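 note: Fluo-4 calcium signal as peak divided by basal fluorescence over 4 min; nearly all actives have a fitted effect of over 75% in size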
# Outline: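 CHO cells stably expressing rat M1 were loaded with no-wash Fluo-4 dye for 1 h at 37C, pre-incubated 10 min with compound, then challenged with EC80 carbachol (100 nM final); kinetic calcium read 4 min, peak/basal ratio.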
# [19] = biological target: Cytochrome P450 2D6 (Homo sapiens) (UniProt P10635); experiment: qHTS Assay for Inhibitors and Substrates of Cytochrome P450 2D6 (AID 891);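 note: luciferin methyl ether substrate demethylated by CYP2D6 with NADPH regeneration; nearly all actives have a fitted effect of over 60% in size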
# Outline: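 Human CYP2D6 (5 nM) with 30 uM Luciferin-ME EGE (at Km) in 100 mM KPO4, compound preincubated 10 min, then NADPH regeneration system for 60 min at room temperature. Luciferin read by luminescence; normalized to 1.43 uM quinidine.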
Structure (SMILES),"activity change, negative = inhibition [1]",Potency [2],"activity change, negative = inhibition [3]","activity, negative = inhibition [4]",Potency [5] [µM],Potency [6] [µM],Potency [7],Potency [8],outcome [9],Potency [10],outcome [11],Potency [12],outcome [13],outcome [14],outcome [15],Potency [16],Potency [17],Potency [18],Potency [19]
CC(C)C[C@H](NC(=O)[C@@H](O)[C@@H](N)Cc1ccccc1)C(=O)O,16.3% [at 38 µM] and 2.81% [at 38 µM],inactive,-15.3% [at 38 µM] and -3.04% [at 38 µM],25.1% [at 38 µM] and 3.44% [at 38 µM],> 46,> 46,inactive,inactive,inactive,1.58 µM (active),inactive,inactive,inactive,inactive,inactive,inactive,–,–,–
COc1cc([C@@H](O)CO)ccc1OS(=O)(=O)O,6.76% [at 38 µM],inactive,4.87% [at 38 µM],7.18% [at 38 µM],> 46,> 46,inactive,inactive,inactive,–,inactive,–,inactive,inactive,inactive,inactive,–,–,–
CCCCC/C=C\C[C@H](O)/C=C\c1cccc(C[C@H](O)CCCCO)n1,-11.3% [at 38 µM],inactive,-9.64% [at 38 µM],54.3% [at 38 µM],> 46,> 46,inactive,inactive,inactive,–,inactive,–,–,inactive,inactive,inactive,inactive,–,–
C[C@H]1CN(S(=O)(=O)c2cccc3cnccc23)CCN1,-12.4% [at 38 µM],inactive,1.25% [at 38 µM],2.7% [at 38 µM],> 46,> 46,inactive,inactive,inactive,2.82 µM (active),inactive,inactive,–,inactive,inactive,inactive,inactive,inactive,–
O=C(O)/C=C\c1cnc[nH]1,4.19% [at 38 µM],inactive,9.72% [at 38 µM],3.14% [at 38 µM],> 46,> 46,inactive,inactive,inactive,–,inactive,inactive,–,inactive,inactive,–,inactive,inactive,–
OC[C@@H]1NC[C@@H](O)[C@@H](O)[C@H]1O,0.931% [at 38 µM],inactive,1.96% [at 38 µM],-28.2% [at 38 µM],> 46,> 46,inactive,inactive,inactive,inactive,inactive,inactive,inactive,inactive,inactive,–,–,inactive,–
C#C[C@H](N)CCC(=O)O,2.59% [at 38 µM],inactive,-4.34% [at 38 µM],1.65% [at 38 µM],> 46,> 46,inactive,inactive,inactive,–,inactive,–,–,inactive,inactive,inactive,–,inactive,inactive
Nc1nc(Nc2ccccc2)nc2c1ncn2[C@@H]1O[C@@H](CO)[C@H](O)[C@@H]1O,-5.61% [at 38 µM],31.6 µM (active),-0.881% [at 38 µM],0.406% [at 38 µM],> 46,> 46,inactive,inactive,inactive,–,–,inactive,inactive,inactive,inactive,–,–,inactive,–
C[C@@H](Cc1ccccc1)Nc1ncnc2c1ncn2[C@@H]1O[C@@H](CO)[C@H](O)[C@@H]1O,-12.1% [at 38 µM],inactive,-0.283% [at 38 µM],-0.703% [at 38 µM],> 46,> 46,inactive,inactive,inactive,3.98 µM (active),inactive,inactive,inactive,inactive,inactive,inactive,inactive,–,–
N[C@H](CCC(=O)NCS(=O)(=O)O)C(=O)O,3.52% [at 38 µM],inactive,4.56% [at 38 µM],-7.51% [at 38 µM],> 46,> 46,inactive,inactive,inactive,–,inactive,inactive,inactive,inactive,inactive,inactive,–,inactive,–
